The results in this text go back to PubChem BioAssay AID602405 (Broad Institute, 2012).

About 350 (0.097%) of roughly 360,000 compounds were called active. The sample holds actives, similar compounds and a random draw of the others, so the mix is not that of the screen. Cut-off read from the data, not from the text of the source: active = inhibition above about 16% (passing the limit was not always enough); inconclusive = no clear call, values can overlap the other calls; inactive = below that.

This test deals with UDP-N-acetylbacillosamine N-acetyltransferase PglD (Campylobacter jejuni). Nature of the test: blockers of PglD enzyme activity – biochemical, DTNB colorimetric, single point, primary screen (AID 602405). The settings on record: purified PglD enzyme, DTNB colorimetric CoA detection; at 12.5 µM; stronger effect = higher value.
`COc1ccccc1-c1cnc2c(c1)C(=O)N([C@@H](C)CO)C[C@@H](C)[C@H](CN(C)Cc1cccnc1)O2`: the inhibition (as a rule, the relative decrease from the control value, in per cent) is 1.03% (inactive).

On to `Cc1noc(C)c1NC(=O)N(C)C[C@@H]1Oc2ccc(NS(C)(=O)=O)cc2C(=O)N([C@H](C)CO)C[C@@H]1C`, for which the inhibition is -1.3% (inactive).

With `COc1ccc(S(=O)(=O)NC(C)C(=O)N2CCCCCC2)cc1` (stereo unspecified), the inhibition was 2.86% (inactive).

As for `Cc1noc(C)c1NC(=O)N(C)C[C@H]1OCCCC[C@H](C)Oc2ccc(NC(=O)Nc3ccc4c(c3)OCO4)cc2C(=O)N([C@H](C)CO)C[C@@H]1C`, the inhibition is 3.46% (inactive).

`O=C(C[C@H]1C[C@@H]2c3cc(NC(=O)C4CCC4)ccc3O[C@@H]2[C@@H](CO)O1)NCCN1CCCCC1`: the inhibition was 3.36% (inactive).

As to `CC=Cc1ccc2n(c1=O)C[C@@H]1[C@@H](CO)[C@H](C(=O)NCc3cccc(OC)c3)N[C@H]21` (mixture of isomers), the inhibition was 0.651% (inactive).

On to `C=CC1=C(C(=O)O)N2C(=O)[C@@H](NC(=O)/C(=N\OCC(=O)O)c3csc(N)n3)[C@H]2SC1`, for which the inhibition was -2.51% (inactive).

On to `C[C@H]1CN([C@@H](C)CO)C(=O)Cc2cc(NC(=O)c3ccncc3)ccc2O[C@@H]1CN(C)C(=O)Nc1ccccc1`, for which the inhibition is 3.86% (inactive).

As for `C[C@@H]1CN([C@H](C)CO)C(=O)Cc2cc(NC(=O)C3CCCCC3)ccc2O[C@@H]1CN(C)S(C)(=O)=O`, the inhibition was 56.5% (inactive).

With `C[C@@H]1CN([C@@H](C)CO)C(=O)c2c(c3ccccc3n2C)-c2ccccc2CO[C@H]1CN(C)C(=O)N[C@H](C)c1ccccc1`, the inhibition was -3.17% (inactive).

With `CC(C)CN(C[C@@H]1N[C@@H](CO)[C@H]1c1ccccc1)C(=O)CN(C)C`, the inhibition is 5.57% (inactive).

For the compound `CC(C)NC(=O)Nc1ccc2c(c1)C(=O)N([C@H](C)CO)C[C@@H](C)[C@@H](CN(C)S(=O)(=O)c1ccc(Cl)cc1)OCCCC[C@H](C)O2`, the inhibition was 1.05% (inactive).

`CC(C)CCNC(=O)c1ccc2c(Cl)c3c(nc2c1)CCC3`: the inhibition was 58.9% (active).

Consider `COc1cccc(S(=O)(=O)N[C@H]2C=C[C@H](CC(=O)NC3Cc4ccccc4C3)O[C@@H]2CO)c1`, for which the inhibition is -1.14% (inactive).

Take `O=C(C[C@H]1CC[C@H](NC(=O)Nc2ccc(C(F)(F)F)cc2)[C@H](CO)O1)NCCN1CCCC1`: the inhibition is -2.91% (inactive).

In the case of `Cc1ccc(S(=O)(=O)N(C)C[C@H]2Oc3c(NC(=O)c4ccc(-c5nccs5)cc4)cccc3C(=O)N([C@H](C)CO)C[C@H]2C)cc1`, the inhibition is -3.77% (inactive).

With `CCCNC(=O)N(C)C[C@H]1Oc2ncc(-c3cccc(C#N)c3)cc2C(=O)N([C@@H](C)CO)C[C@H]1C`, the inhibition was 0.216% (inactive).

For `Cc1ccc(S(=O)(=O)Nc2ccc3c(c2)C(=O)N([C@H](C)CO)C[C@H](C)[C@@H](CN(C)C(=O)NC(C)C)OCCCC[C@@H](C)O3)cc1`, the inhibition is -2.85% (inactive).

Regarding `COc1ccc(CNC(=O)C[C@H]2CC[C@@H]3[C@H](COc4ccc(NC(=O)C5CC5)cc4C(=O)N3C)O2)cc1`, the inhibition is -0.548% (inactive).

For `O=C(C[C@@H]1CC[C@H](NC(=O)C2CC2)[C@H](CO)O1)NCc1ccccc1Cl`, the inhibition is -4.45% (inactive).

On to `Cc1ccc(S(=O)(=O)N2CCC(C(=O)N3CCCCCCC3)CC2)cc1`, for which the inhibition is -2.53% (inactive).

In the case of `COc1ccc(S(=O)(=O)N(C)C[C@H]2OCCCC[C@H](C)Oc3ccc(NC(=O)Nc4ccc(F)cc4)cc3C(=O)N([C@@H](C)CO)C[C@H]2C)cc1`, the inhibition was -0.001% (inactive).

Take `C[C@H](O)C#Cc1ccc2c(c1)O[C@@H](CN(C)C(=O)C1CCCCC1)[C@H](C)CN([C@@H](C)CO)S2(=O)=O`: the inhibition was -1% (inactive).

Take `CCCC#Cc1ccc([C@H]2[C@@H](CO)N(C(=O)C3CC3)[C@H]2C#N)cc1`: the inhibition was 0.491% (inactive).

`C[C@@H]1CN([C@H](C)CO)C(=O)c2cc(C#Cc3ccccn3)cnc2O[C@H]1CN(C)CC1CCOCC1`: the inhibition was 14.4% (inactive).

Regarding `CO[C@@H]1CN(C)C(=O)c2cc(NC(=O)C3CC3)ccc2OC[C@H](C)N(Cc2ccc(F)cc2)C[C@@H]1C`, the inhibition was -0.858% (inactive).

Turning to `CC(C)CC#Cc1ccc2c(c1)O[C@H](CN(C)C(=O)CC1CC1)[C@@H](C)CN([C@@H](C)CO)S2(=O)=O`, the inhibition was 0.792% (inactive).

Take `C[C@H](CO)N1C[C@H](C)[C@@H](CN(C)Cc2ccc3c(c2)OCO3)Oc2c(NC(=O)C3CCOCC3)cccc2C1=O`: the inhibition was -0.262% (inactive).

With `C/C=C/c1ccc2c(c1)O[C@@H](CN(C)C(=O)C1CCOCC1)[C@H](C)CN([C@H](C)CO)S2(=O)=O`, the inhibition was -2.4% (inactive).

With `Cc1ccc(NC(=O)CNCc2ccccn2)cc1S(=O)(=O)N(C)C`, the inhibition is 20.4% (active).

Turning to `C=CCOC(=O)C1=C(C)NC(SCC(=O)OCC)=C(C#N)C1c1ccc(C)cc1` (stereo unspecified), the inhibition is 25.9% (active).

As to `CCCNC(=O)N1C[C@@H](O)COC[C@@H]2O[C@@H](CC(=O)O)CC[C@H]21`, the inhibition was -1.59% (inactive).

`COCC#Cc1ccc2c(c1)O[C@@H](CN(C)C(C)=O)[C@H](C)CN([C@H](C)CO)S2(=O)=O`: the inhibition is 2.69% (inactive).

Turning to `CC(C)CCC(C)NC(=O)c1ccc2nccnc2c1` (stereo unspecified), the inhibition was -0.116% (inactive).

As to `O=C(C[C@@H]1CC[C@@H](NC(=O)C2CC2)[C@H](CO)O1)NCc1ccncc1`, the inhibition is -0.635% (inactive).

Consider `O=C(Nc1ccccc1F)N1C[C@H]2[C@@H](c3ccccc31)[C@@H](CO)N2C(=O)Cc1cccnc1`, for which the inhibition was 5.55% (inactive).

With `COc1ccc(CN(C)C[C@@H]2OCCCC[C@H](C)Oc3ccc(NS(C)(=O)=O)cc3C(=O)N([C@@H](C)CO)C[C@H]2C)cc1`, the inhibition is -1.59% (inactive).

With `COc1ccc(CNC(=O)CN2C(=O)c3ccccc3S2(=O)=O)cc1`, the inhibition was -2.12% (inactive).

Regarding `CCCNC(=O)N1C[C@@H]2[C@H](c3ccccc31)[C@@H](CO)N2C(=O)NC(C)C`, the inhibition was 4.12% (inactive).

As for `COCC#Cc1cnc2c(c1)C(=O)N([C@@H](C)CO)C[C@@H](C)[C@H](CN(C)C(=O)C1CCOCC1)O2`, the inhibition was 4.25% (inactive).

Take `CSc1ccc(S(=O)(=O)NCc2ccc(Cl)cc2)cc1`: the inhibition is 26.5% (active).

`CC(C)NC(=O)Nc1ccc2c(c1)C(=O)N([C@H](C)CO)C[C@@H](C)[C@@H](CN(C)S(=O)(=O)c1cccs1)OCCCC[C@@H](C)O2`: the inhibition was -0.385% (inactive).

`O=C(NC[C@@H]1[C@H](c2ccccc2)[C@H](CO)N1CC1CCCC1)c1cccnc1`: the inhibition is 1.03% (inactive).

In the case of `CC(=O)Nc1ccc(NC(=O)CCCNC(=O)c2ccc(Cl)cc2)cc1`, the inhibition was -4.6% (inactive).

`COC(=O)C[C@@H]1CC[C@H]2[C@@H](COC[C@H](O)CN2C(=O)Nc2ccccc2OC)O1`: the inhibition is -0.947% (inactive).

As for `O=C(C[C@H]1C=C[C@H](NC(=O)Nc2cc(F)ccc2F)[C@H](CO)O1)Nc1ccccc1`, the inhibition is -2.58% (inactive).

Regarding `O=C(c1ccccc1)N1C[C@H]2[C@@H](c3ccccc31)[C@H](CO)N2Cc1ccccc1F`, the inhibition is -1.39% (inactive).

In the case of `COc1ccc(NC(=O)Nc2ccc3c(c2)C(=O)N([C@@H](C)CO)C[C@@H](C)[C@H](CN(C)Cc2ccc(Cl)c(Cl)c2)O3)cc1`, the inhibition was 6.96% (inactive).

In the case of `OC[C@@H]1Nc2ccc(-c3cccc(F)c3)cc2[C@H]2[C@@H]1CCN2Cc1ccncc1`, the inhibition is -3.81% (inactive).

Turning to `C[C@@H]1CN([C@H](C)CO)C(=O)Cc2cc(NS(=O)(=O)c3cccs3)ccc2O[C@H]1CN(C)C(=O)Nc1ccc2c(c1)OCO2`, the inhibition is 2.77% (inactive).

With `CCCNC(=O)C[C@H]1C[C@@H]2c3cc(NC(=O)c4ccc5c(c4)OCO5)ccc3O[C@@H]2[C@@H](CO)O1`, the inhibition was -7.26% (inactive).

Consider `C[C@H]1CN([C@@H](C)CO)C(=O)c2cc(/C=C/c3ccccc3)cnc2O[C@@H]1CN(C)C(=O)NC1CCCCC1`, for which the inhibition is 4.19% (inactive).

`O=C(NCCS(=O)(=O)NCc1ccc(Cl)cc1)c1ccccc1`: the inhibition was 0.839% (inactive).

On to `CCOc1ccc(OCc2ccc(C(=O)N(C)c3ccccc3)o2)cc1`, for which the inhibition was 27.6% (active).

On to `C[C@H]1CN([C@@H](C)CO)S(=O)(=O)c2ccc(C#Cc3ccccc3F)cc2O[C@@H]1CN(C)C(=O)c1ccc2c(c1)OCO2`, for which the inhibition was 1.7% (inactive).

Turning to `COc1ccccc1C(=O)Nc1ccc(C)c(S(=O)(=O)N2CCCCC2)c1`, the inhibition is -5.07% (inactive).

`C[C@H](CO)N1C[C@H](C)[C@H](CN(C)Cc2ccccc2)Oc2ccc(NC(=O)Cc3ccccc3)cc2C1=O`: the inhibition was -3.27% (inactive).

Turning to `CN1c2ccc(-c3ccccc3F)cc2[C@H]2[C@H](CCN2C(=O)Nc2cc(F)ccc2F)[C@H]1CO`, the inhibition is -0.933% (inactive).

For `OC[C@@H]1Nc2ccc(-c3ccc(F)cc3)cc2[C@@H]2[C@H]1CCN2Cc1ccc(F)cc1`, the inhibition was 0.0285% (inactive).

Consider `COCC(=O)Nc1ccc2c(c1)OC[C@H](C)N(C)C[C@@H](C)[C@@H](OC)CN(C)C2=O`, for which the inhibition is -0.767% (inactive).

Take `CCC(=O)N1[C@@H](CO)[C@@H]2c3ccccc3N(C(=O)c3ccccc3F)C[C@@H]21`: the inhibition was -0.466% (inactive).

As for `C[C@@H]1CN([C@@H](C)CO)C(=O)Cc2cc(NS(=O)(=O)c3ccc(Cl)cc3)ccc2O[C@H]1CN(C)Cc1ccc(C(F)(F)F)cc1`, the inhibition was 3.04% (inactive).

Turning to `C[C@H](CO)N1C[C@H](C)[C@H](CN(C)Cc2ccc(C(=O)Nc3ccccc3N)cc2)Oc2c(NC(=O)Nc3ccccc3)cccc2C1=O`, the inhibition is 1.92% (inactive).

Consider `CCCOc1ccc(F)cc1-c1cc(C(=O)NCc2ccc(F)cc2)[nH]n1`, for which the inhibition was 4.69% (inactive).

With `C[C@@H](NC(=O)[C@H]1[C@H](CO)[C@H]2Cn3c(cccc3=O)[C@H]2N1C(=O)C1CC1)c1ccccc1`, the inhibition was -3.9% (inactive).

Take `C[C@@H]1CN([C@H](C)CO)S(=O)(=O)c2ccc(C#CCN(C)C)cc2O[C@@H]1CN(C)C(=O)C1CCCCC1`: the inhibition was -0.634% (inactive).

For the compound `CC(NC(=O)c1ccc(Cl)cc1)C(=O)N1CCCCC1` (stereo unspecified), the inhibition is 24% (active).

Consider `CC=Cc1ccc2n(c1=O)C[C@H]1[C@H](CO)[C@@H](C(=O)NCc3ccncc3)N(Cc3cncnc3)[C@@H]21` (mixture of isomers), for which the inhibition was -1.52% (inactive).
